# From PubChem
# AmpC inh detg: qHTS Inhibitors of AmpC Beta-Lactamase (assay with detergent) | P00811 | AmpC hydrolysis of nitrocefin, absorbance 480 nm, 0.01% Triton | 0.041% of 370,000 active | AID 485294, 2010 | Potency, µM (top dose mostly 114 µM), usual class: inhibitors; further: nearly all actives have a fitted effect of over 25% in size
# Target sequence (P00811 whole entry, looked up): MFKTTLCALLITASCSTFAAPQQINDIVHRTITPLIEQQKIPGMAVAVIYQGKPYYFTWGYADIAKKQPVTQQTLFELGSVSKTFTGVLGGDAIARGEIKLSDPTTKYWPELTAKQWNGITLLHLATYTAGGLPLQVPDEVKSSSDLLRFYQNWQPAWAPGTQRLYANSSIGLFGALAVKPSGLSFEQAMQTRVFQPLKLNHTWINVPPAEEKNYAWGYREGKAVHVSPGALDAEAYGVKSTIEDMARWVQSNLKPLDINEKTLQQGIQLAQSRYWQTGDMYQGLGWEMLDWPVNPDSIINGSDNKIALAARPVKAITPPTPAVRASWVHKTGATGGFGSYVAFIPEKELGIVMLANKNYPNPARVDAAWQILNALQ
#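 20 mM phosphate pH 7.0 + 0.01% (detergent screen) or 0.0001% Triton X-100; 5.3 nM AmpC reagent; cpd preinc 15 min RT; nitrocefin (800 uM stock) to start; A480 q20 s × 4 min; Activity was normalised to no-enzyme and no-compound control wells.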
# AMA1 RON2 block: qHTS for Inhibitors of AMA1-RON; Towards Development of Antimalarial Drug Lead: Primary Screen; Plasmodium falciparum AMA1 (3D7) - RON2 peptide interaction; AlphaScreen AMA1-biotinylated RON2 peptide binding; Potency, µM (highest dose often 58.2 µM), most hits filed as inhibitors; 0.2% of 360,000 active; AID 720542, 2013; further: nearly all actives have a fitted effect of over 45% in size
#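 AMA1 (3D7) with his tag at 25 nM final met compounds first, then biotinylated RON2 peptide at 25 nM; detection used donor plus acceptor beads, 10 µg/mL apiece, read by AlphaScreen after 30 min at room temperature.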
# AmpC inh no detg: qHTS Inhibitors of AmpC Beta-Lactamase (assay without detergent); 0.52% of 330,000 active; P00811; AmpC nitrocefin hydrolysis, absorbance 480 nm, 0.0001% Triton; Potency, µM (doses to about 57.1 µM), hits mostly inhibitors; further: nearly all actives have a fitted effect of over 20% in size
#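 20 mM phosphate pH 7.0 + 0.01% (detergent screen) or 0.0001% Triton X-100; 5.3 nM AmpC reagent; cpd preinc 15 min RT; nitrocefin (800 uM stock) to start; A480 q20 s × 4 min; Activity was normalised to no-enzyme and no-compound control wells.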
# Giardia FBPA inh: qHTS Assay for Inhibitors of Fructose-1,6-bisphosphate Aldolase from Giardia Lamblia | purified Giardia FBPA | Potency, µM (doses to about 59.6 µM), actives largely listed as inhibitors | 0.71% of 290,000 active | AID 2451, 2010; further: nearly all actives have a fitted effect of over 55% in size
# Target sequence (A8B2U2 whole entry, looked up): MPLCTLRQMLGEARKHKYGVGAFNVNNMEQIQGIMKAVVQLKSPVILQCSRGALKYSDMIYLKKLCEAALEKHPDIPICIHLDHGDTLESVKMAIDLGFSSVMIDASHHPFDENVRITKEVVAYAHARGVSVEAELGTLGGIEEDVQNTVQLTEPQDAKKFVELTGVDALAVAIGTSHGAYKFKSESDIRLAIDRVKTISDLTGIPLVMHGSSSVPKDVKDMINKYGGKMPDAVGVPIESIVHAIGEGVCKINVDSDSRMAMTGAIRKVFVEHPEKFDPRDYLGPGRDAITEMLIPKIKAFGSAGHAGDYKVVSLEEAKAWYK
#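 Giardia FBPA (40 nM reagent) was preincubated 10 min at RT with compound (up to 57.5 uM final), then substrate plus GAPDH/TPI/NAD/arsenate coupling system with diaphorase/resazurin was added; resorufin fluorescence (525/598 nm) was read after 20 min.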
# LmPK inh: qHTS Assay for Inhibitors of Leishmania Mexicana Pyruvate Kinase (LmPK); Q27686; purified LmPK, Kinase-Glo ATP luminescence, 1 h; Potency, µM (highest dose often 57.5 µM), usual class: inhibitors; 0.37% of 290,000 active; AID 1721, 2009
#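 Kinase-Glo luminescence read after 1 h RT reaction of 0.1 nM LmPK with 0.5 mM PEP and 0.1 mM ADP. Activity scaled between uninhibited and enzyme-free controls.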
# Hits are given with their value; . = inactive; ? = inconclusive; / = not tested or not shown; ! = repeats disagree; [ ] = dose if it differs, or a comment. Most compounds without a hit are left out; they make up all but 1.3% or so of the library. The call rests on the fitted dose curve; in most records, active means well fitted curve in the direction sought with a large enough effect; inconclusive means small, poorly fitted or top-dose-only effect, or another doubt; inactive means no such curve, though single readings can be large; an effect the other way counts as inactive or inconclusive.
SMILES,AmpC inh detg,AMA1 RON2 block,AmpC inh no detg,Giardia FBPA inh,LmPK inh
N/C(=N\OC(=O)c1ccc2ccccc2c1)c1ccccn1,?,.,.[11.4 µM],.,14µM
Cc1ccc(-c2cn(-c3cccc(Cl)c3)c(S(=O)(=O)CC(=O)Nc3ccccc3F)n2)cc1,.,/,/,/,/
CC1CC(=Cc2ccc(N)cc2)C(=O)O1 (configuration not stated),/,.,/,/,/
O=C1C2C3C=CC(C3)C2C(=O)N1CNc1ccc(O)cc1 (configuration not stated),.,/,.,3.2µM,.
CCc1cccc(NC(=O)C2CCCN2S(=O)(=O)c2ccc3nc(-c4ccccc4)[nH]c3c2)c1 (configuration not stated),.,/,/,/,/
COc1ccc(NC(=O)CSc2nnc(-c3nonc3NC(C)=O)n2C)cc1Cl,.,/,/,/,/
CN(C)c1ccc(-c2ccccc2)nn1,.,.,.,.,25.1µM
Oc1ccc2ccccc2c1C=NCc1cn2ccsc2n1,?,.,.,1µM,.
CN1C(=O)CC2(C=CC(=O)C=C2OC(=O)c2ccccc2)c2ccccc21 (configuration not stated),/,/,/,.,/
Cc1ccc(-n2c(-c3ccccc3)n[nH]c2=S)cc1,.,.,.,.,?
CCOC(=O)C1=C(C)N(C[C@@H]2CC[C@@H](Cc3ccc(-c4ccccc4)cc3)O2)C(=O)NC1c1ccc(SCc2ccco2)c([N+](=O)[O-])c1 (some centres not stated),/,.,7.9µM,/,/
COc1ccc(C2=CC(=O)C[C@H](c3ccc(OC)cc3)C2)cc1,.,.,.,/,/
COc1ccc(NC(=S)N(CCC(C)C)C2CCN(C(C)C)CC2)cc1Cl,.,.,.,?,.
COC(=O)c1ccc2c(c1)C(C)(C)C(/C=C/c1ccccc1O)=[N+]2C,.,?,.,?,14µM
COc1cc(C2c3sc(=O)[nH]c3SC3C(=O)N(c4ccc(Br)cc4)C(=O)C32)ccc1O (configuration not stated),.,.,10µM,.,.
Cc1nc(-c2coc3cc(OCC(=O)O)ccc3c2=O)cs1,.,.,.,.,?
CCN(CC)C(=O)CSc1nnc(-c2ccc(F)cc2)n1N,.,.,.,.,.
O=C(Cn1nnc(-c2ccccc2)n1)Nc1cccc(S(=O)(=O)N2CCOCC2)c1,.,.,18µM,/,/
C=CCNC(=O)c1cc2cc(Cl)ccc2nc1N,/,.,/,/,/
O=C(NCCc1c[nH]c2ccccc12)c1[nH]c(C(F)(F)F)nc1-c1ccccc1,/,.,/,/,/
N/C(=N\OC(=O)C1CCCCC1)c1ccccn1,.,.,.,.,14µM
O=C(CSc1nc2ccc(NC(=O)c3ccccc3C(=O)O)cc2s1)Nc1ccc(F)c([N+](=O)[O-])c1,.,.,17.8µM,.,.
Cc1ccc([N+](=O)[O-])cc1-c1ccc(/C=C(\C#N)c2[nH]nc(N)c2C#N)o1,.,.[11.6 µM],32µM,.,.
CC(C)NC(=O)C1Cc2c(-c3ccc(Cl)cc3)ccnc2O1 (configuration not stated),/,.,/,/,/
COc1ccc(/C=C/C(=O)O/N=C(\N)c2ccccn2)cc1OC,/,.,.,/,/
SMILES,AmpC inh detg,AMA1 RON2 block,AmpC inh no detg,Giardia FBPA inh,LmPK inh
COc1ccc(OC)c(CNC(=O)C2COc3ccccc3C2)c1 (configuration not stated),.,/,/,/,/
Cc1ccc(-n2c(-c3ccncc3)n[nH]c2=S)cc1,.,.,.,.,15.8µM
CCc1ccc(-n2c(SCc3ccccc3F)nc3[nH]ncc3c2=O)cc1,.,/,/,/,/
O=C(/C=C/c1ccccc1)c1ccccn1,.,.,.,.,14µM
N#CCC(=N)N1CCN(c2ccccc2Cl)CC1,.,.,0.316µM,.,.
CCN(CC)c1ccc(NC(=O)C2COc3ccc(OC)cc3C2)c(C)c1 (configuration not stated),.,/,/,/,/
N#CC(C#N)=Cc1ccc(O)c(O)c1,?,.,.,14µM!,/
Cn1nc(C(=O)Nc2cccc(Cl)c2)cc1C(=O)Nc1cccc(Cl)c1,.,.,16µM,.,.
CN(C)c1cc2c(c(N(C)C)c1)C(=O)c1ccccc1C2=O,.,17.8µM,.,.,.
C[N+](C)(C)CCNC(=O)c1ccccc1,/,.,/,/,/
Oc1ccc(NCc2cccc(OCc3ccc(F)cc3)c2)cc1,.,.,.,18µM,.
O=C(N/N=C/C=C/c1ccccc1)c1ccccn1,.,.,.,.,.
CC(C)(C)C1CCC2(CC1)Nc1cccc3cccc(c13)N2,?,.,13µM,.,.
COc1ccc2nc(NC(=O)c3ccoc3C)sc2c1,?,.,.,.,5.01µM
O=C(Nc1nnc([C@H]2C[C@H](O)[C@@H](CO)O2)s1)c1cccc(Oc2ccccc2)c1,/,.,/,/,/
COc1cnc(-c2ccccn2)[nH]c1=O,.,.,.,3.5µM,.
O=c1oc2ccccc2c2c1C1O[C@](c3ccsc3)(Cc3ccccc31)O2,.[22.9 µM],/,4.47µM,.[12.9 µM],.[11.5 µM]
CCCCN1C(=O)C(CC(=O)NC2CC2)CC(C(=O)N(CC)CC)=C1C (configuration not stated),/,.,/,/,/
CN(C)C1C(=O)C(C(N)=O)=C(O)C2(O)C(=O)C3=C(O)c4c(O)cccc4C(C)(O)C3CC12 (configuration not stated),?,.,.,?,.
COc1ccc(OC)c(Nc2c3ccccc3nc3ccccc23)c1,.,20µM,.,.,.
CCc1cccc(CC)c1NC(=O)COC(=O)c1cccc(S(=O)(=O)N2CCc3ccccc3C2)c1,.,.,18µM,.,.
CCOc1ccc(C2c3c(oc4ccc(C)cc4c3=O)C(=O)N2Cc2ccc3c(c2)OCO3)cc1OC (configuration not stated),.,/,/,/,/
Cc1cccc(NC(=O)CSc2nc3[nH]ncc3c(=O)n2-c2ccccc2)c1,.,/,8.9µM,.,.
COc1ccccc1NC(=O)CN1CCCCC1,.,.,.,.,.
N/C(=N\OC(=O)/C=C/c1ccccc1)c1ccccn1,.,.,.,.,13µM
O=C(CSc1n[nH]c(-c2ccccc2F)n1)Nc1cc(F)ccc1F,.,.,.,/,/
Cc1ccc(Cn2c(SCC(=O)NCc3ccccc3)nc3ccsc3c2=O)cc1,.,/,/,/,/
